Screens (PubChem BioAssay)
A selection: hits, their analogues and other compounds. The true share with any hit is near 3.2%.
Mtb UGM inh – blocks M. tuberculosis UGM enzyme; P9WIQ1; purified UGM, fluorescence polarization probe displacement; AID 504406; 320,000 compounds, 0.06% hits; inhibition, % at 10 µM; in the data active = inhibition above about 10%, passing the limit was not always enough
Rv3671c protease – inhibitors of M. tuberculosis serine protease Rv3671c; P9WHR9; inhibition, % at 5.96 µM; 320,000 compounds, 0.048% hits; AID 2606; in the data active = inhibition above about 38%;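 also: extracellular domain of Rv3671c used as enzyme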
Target sequence (P9WHR9 whole entry, looked up, the tested form may be a part): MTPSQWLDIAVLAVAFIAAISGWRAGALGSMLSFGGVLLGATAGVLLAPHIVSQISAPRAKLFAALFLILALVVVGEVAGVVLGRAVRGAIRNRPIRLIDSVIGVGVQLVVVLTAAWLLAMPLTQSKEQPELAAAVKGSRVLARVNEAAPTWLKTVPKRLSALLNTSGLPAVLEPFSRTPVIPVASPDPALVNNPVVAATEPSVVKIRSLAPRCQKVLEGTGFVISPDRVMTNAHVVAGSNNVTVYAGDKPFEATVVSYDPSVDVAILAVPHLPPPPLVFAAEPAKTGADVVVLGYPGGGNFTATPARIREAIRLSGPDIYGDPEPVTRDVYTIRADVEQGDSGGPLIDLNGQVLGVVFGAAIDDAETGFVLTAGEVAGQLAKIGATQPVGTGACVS
Mtb betalactam – beta-lactam sensitization of Mtb H37Rv; M. tuberculosis H37Rv growth with meropenem, percent inhibition; inhibition, % at 25 µM; 330,000 compounds, 0.27% hits; AID 434955; call rule not given here;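 also: growth measured after seven days incubation then overnight dye step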
GDH-TPI counter – inhibits GDH-TPI coupling enzymes, artifact for Mtb FBA screen; 360,000 compounds, 1.2% hits; inhibition, % at 4.8 µM; GDH-TPI coupled enzyme counterscreen, NADH absorbance; AID 588335; in the data active = inhibition above about 30%
FBA Mtb inh – Mtb fructose-bisphosphate aldolase inhibition. P9WQA3. purified M. tuberculosis FBA, fluorescence read-out. 360,000 compounds, 2.3% hits. inhibition, % at 1 µM; in the data active = inhibition above about 27%
PriA SSB inh – blocks PriA binding to SSB C-terminal tail | AlphaScreen SSBct-PriA binding, biotinylated peptide | inhibition, % at 33 µM | 430,000 compounds, 0.6% hits | AID 1272365; in the data active = inhibition mostly above about 37%, no sharp cut-off; inactive = mostly below about 20%
Numbers stand for hits; - = inactive; . = no result shown; + = active, no number.

SMILES	Mtb UGM inh	Rv3671c protease	Mtb betalactam	GDH-TPI counter	FBA Mtb inh	PriA SSB inh
CCCCN(C)CCNC(=O)CCn1nc(-c2ccc(Cl)cc2)ccc1=O	-	-	-	-	-	-
COc1ccc(/C=N/Nc2ncnc3scc(-c4ccccc4)c23)cc1OC	-	-	-	48	-	.
O=C(Nc1ccccc1)C1CCCN1/C=C/C(=O)C(F)(F)F (centres undefined)	-	-	-	44	-	-
O=C(NCc1cnn2c1CCCC2)NC1CCCCC1	.	.	.	.	.	-
O=C1C2C3C=CC(C3)C2C(=O)N1CCN1CCN(S(=O)(=O)c2ccc3ccccc3c2)CC1 (centres undefined)	10	-	-	-	-	-
CC(C)(C)C1=Nn2c(nnc2-c2ccccn2)SC1	-	-	-	-	-	90
CN(C(=O)NC1CCCCC1)[C@H]1C[C@H]2c3[nH]c4ccccc4c3CCN2C(=O)[C@H]1CO	.	.	.	-	151.8	.
CN1CCN(c2ccc(C=O)cc2)CC1	-	-	-	37	-	-
CCOC(=O)/C(C#N)=C1/C=CN(c2ccc(C)cc2)C=N1	-	-	-	43.3	-	-
O=C(NCCCc1ccccc1)N1CCC(N2CCCC2=O)CC1	.	.	.	.	.	-
CC1CN(c2nc(N)c([N+](=O)[O-])c(Nc3cccc(F)c3)n2)CC(C)O1 (centres undefined)	.	.	.	.	.	-
Cc1c(C(=O)O)cccc1-n1c(C)cc(/C=N/NC(=O)c2cc3ccccc3o2)c1C	-	-	-	39	-	.
COc1ccc(CON=Cc2c(C)[nH]c(=O)[nH]c2=O)cc1	.	.	.	.	.	-
COc1ccc(-c2coc3cc(OC)ccc3c2=O)cc1	.	.	.	-	-	-
Cc1ccc(/C=C2\CCOC2=O)cc1	-	-	-	-	-	-
CC(C)(O)[C@@H]1Cc2c(ccc3ccc(=O)oc23)O1	-	-	-	-	+	-
Cc1nnsc1C(=O)NC[C@@](C)(O)Cc1ccco1	.	.	.	.	.	-
Cc1ccc2nc3sc(NCc4ccccc4)nn3c(=O)c2c1	.	.	.	.	.	-
O=C(CCN1C(=O)c2cccc3cccc(c23)C1=O)OCC(=O)c1ccccc1	.	.	.	.	.	-
O=C(CCCO)NN=Cc1ccccc1[N+](=O)[O-]	.	.	.	.	.	-
Cc1ccc(S(=O)(=O)N=C(c2ccccc2)N(C)c2ccc(O)cc2)cc1	.	.	.	.	.	-
COc1cc(OC)c2c(C)c(Cl)c(=O)oc2c1	-	-	-	-	124	-
CCOP(=O)(OCC)c1nc(/C=C/c2ccccc2)oc1NCc1ccccc1	-	-	-	37.4	+	-
Cc1cc(C(=O)NCc2cccs2)no1	-	-	-	-	-	-
O=C(COc1ccccc1F)Nc1nnc(-c2ccncc2)s1	-	-	-	-	-	-
SMILES	Mtb UGM inh	Rv3671c protease	Mtb betalactam	GDH-TPI counter	FBA Mtb inh	PriA SSB inh
O=C(CN1C(=O)c2ccccc2C1=O)Nc1nnc(C2COc3ccccc3O2)o1 (centres undefined)	.	.	.	.	.	-
O=C(c1ccccn1)N1CCN(c2cc(-n3cccc3)ncn2)CC1	.	.	.	.	.	-
CCCC(=O)Nc1ccc2c(c1)CN(S(=O)(=O)CCC)CC2	.	.	.	.	.	-
CCOC(=O)CNC(=O)c1ccccc1Br	-	-	-	-	+	-
O=C(Nc1ccc2nc(-c3ccccc3)oc2c1)c1ccco1	-	-	-	54	-	-
Cc1c(C)c2c(OCC(=O)N3CCC[C@H]3C(=O)O)cc3c(c2oc1=O)CCC(C)(C)O3	-	-	-	-	+	-
CCOc1cccc(C=NNC(=O)c2cc(-c3cccn3C)n[nH]2)c1O	.	.	.	.	.	-
CC(=O)NC(CC(=O)NCCN1C(=O)S/C(=C\c2ccccc2)C1=O)c1ccccc1 (centres undefined)	-	-	-	48	-	-
COC(=O)c1c(NC(=O)c2ccccc2F)sc2c1CC(C)(C)NC2(C)C	.	.	.	.	.	-
COc1cc(/C=C/C(=O)OCC(=O)Nc2ccc([N+](=O)[O-])cc2)ccc1O	-	-	-	68.3	-	-
COC(=O)c1cn(C)c2ccc(S(=O)(=O)N3CCCCC3)cc2c1=O	.	.	.	40	-	-
CC1CCN(S(=O)(=O)c2ccc(NC(=O)C(C)Oc3ccc(F)cc3)cc2)CC1 (centres undefined)	.	.	.	.	.	-
NCCn1ncc2c(N3CCN(c4ccccc4)CC3)ncnc21	.	.	.	.	.	-
Cc1c(/C=N/NC(=O)COc2ccccc2[N+](=O)[O-])c2ccccc2n1C	-	-	-	34.2	-	.
O=C(CSCc1ccccc1)N(CCc1cccs1)C1CCOCC1	.	.	.	.	.	-
Cc1c(CC(=O)O)c(=O)oc2cc3c(cc12)CCC(C)(C)O3	-	-	-	-	+	-
